Test results published in PubChem BioAssay (Tox21).
Records with an inconclusive call do not appear. Calls of active or inactive are those of the source. Unless noted, calls come from the whole dose curve.

molecular target: Retinoic acid receptor RXR-alpha (Homo sapiens) (UniProt P19793); experiment: qHTS assay to identify small molecule agonists of the RXR signaling pathway (AID 1159527); conditions: HEK293T RXRa-UAS-bla, beta-lactamase ratio, 16 h; series mostly up to 76.8 µM; activation: at the top concentration; note: nearly all actives have a fitted effect of over 35% in size
Sequence (P19793 whole entry, looked up): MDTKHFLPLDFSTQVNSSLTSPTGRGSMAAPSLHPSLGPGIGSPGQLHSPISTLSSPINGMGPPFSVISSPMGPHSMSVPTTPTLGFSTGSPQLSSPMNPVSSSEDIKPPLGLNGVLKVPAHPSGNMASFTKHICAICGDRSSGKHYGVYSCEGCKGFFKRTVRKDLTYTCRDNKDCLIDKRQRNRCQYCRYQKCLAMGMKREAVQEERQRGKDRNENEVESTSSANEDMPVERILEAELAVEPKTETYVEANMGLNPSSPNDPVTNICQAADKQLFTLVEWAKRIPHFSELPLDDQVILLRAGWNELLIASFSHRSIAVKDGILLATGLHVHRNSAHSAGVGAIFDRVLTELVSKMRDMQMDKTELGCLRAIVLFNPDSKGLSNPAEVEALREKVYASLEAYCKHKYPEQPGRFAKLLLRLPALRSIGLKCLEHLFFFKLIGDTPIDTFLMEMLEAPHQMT
Procedure, shortened: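 Using 9-cis retinoic acid as the reference agonist, chemicals were tested in HEK 293T cells […] for 16 hr; substrate loading lasted 2 hr at room temperature.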
% is set by controls: 0 for no effect and ±100 for the full control effect.

Row | SMILES | activation | Potency
1 | O=S(=O)(c1ccccc1)c1ccc(Cl)cc1 | -17.5% (inactive) | –
2 | CCCCC(CC)COC(=O)COc1ccc(Cl)cc1C (stereo not drawn) | 10.1% (inactive) | –
3 | CCn1nc(C)c2c1C(=O)NCC(c1ccc(O)cc1)=N2 | 4.59% (inactive) | –
4 | CCCC1C(CC)=CC(CC)=CN1c1ccccc1 (stereo not drawn) | -0.296% (inactive) | –
5 | O=S1OCCO1 | 2.14% (inactive) | –
6 | Nc1ccc(S(=O)(=O)O)c(N)c1 | 1.41% (inactive) | –
7 | NC(=O)Nc1ccc(Cl)cc1 | 1.47% (inactive) | –
8 | O=C(C(=O)c1ccccc1)c1ccccc1 | -11% (inactive) | –
9 | N#C[C@@H]1C[C@@H]2C[C@@H]2N1C(=O)[C@@H](N)C12CC3CC(CC(O)(C3)C1)C2 | 0.27% [at 35.3 µM] (inactive) | –
10 | CCC(C)(O)CCC=C(C)C (stereo not drawn) | 16% (inactive) | –
11 | CN1CCN(CCCN2c3ccccc3Sc3ccc(S(=O)(=O)N(C)C)cc32)CC1 | -26.8% [at 35.3 µM] (inactive) | –
12 | CCCCCCOC(=O)CCCCCCCC(=O)OCCCCCC | -0.801% (inactive) | –
13 | CC(=O)Nc1ccccc1C | 15.1% (inactive) | –
14 | Oc1cc(O)c(Cl)cc1Cl | 11% (inactive) | –
15 | CC(=O)OCC(=O)[C@@]12OC(C)(C)O[C@@H]1C[C@H]1[C@@H]3C[C@H](F)C4=CC(=O)C=C[C@]4(C)[C@@]3(F)[C@@H](O)C[C@@]12C | 4.92% [at 35.3 µM] (inactive) | –
16 | CC(CCO)CCc1ccccc1 (stereo not drawn) | -4.63% (inactive) | –
17 | CCOCCn1c(C2CCN(CCc3ccc(C(C)(C)C(=O)O)cc3)CC2)nc2ccccc21 | 10.7% [at 35.3 µM] (inactive) | –
18 | CCCC(=O)O[C@]1(C(=O)COC(=O)CC)CC[C@H]2[C@@H]3CCC4=CC(=O)CC[C@]4(C)[C@H]3[C@@H](O)C[C@@]21C | 11.5% [at 15.8 µM] (inactive) | –
19 | O=[N+]([O-])c1cccc(S(=O)(=O)NCCNS(=O)(=O)c2cccc([N+](=O)[O-])c2)c1 | -0.986% [at 35.3 µM] (inactive) | –
20 | CC1=C(C=O)C(C)(C)CCC1 | 12% (inactive) | –

Row | SMILES | activation | Potency
21 | CCC(=O)OC/C=C/c1ccccc1 | – | inactive
22 | CCn1cc(C(=O)O)c(=O)c2cc(F)c(N3CCNCC3)nc21 | 8.62% [at 35.3 µM] (inactive) | –
23 | C/C(=N/NC(=O)c1ccncc1)C(=O)O | -7.45% [at 35.3 µM] (inactive) | –
24 | CC1CN(c2cc3c(cc2F)c(=O)c(C(=O)O)cn3-c2ccc(F)cc2F)CCN1 (stereo not drawn) | -0.207% [at 6.98 µM] (inactive) | –
25 | Nc1nccs1 | -0.953% (inactive) | –
26 | CN1CCN(c2c(F)cc3c(=O)c(C(=O)O)cn4c3c2OCN4C)CC1 | 9.65% [at 15.8 µM] (inactive) | –
27 | C=CC(C)=CCC=C(C)C | -7.56% (inactive) | –
28 | CO[Si](C)(OC)OC | -5.8% (inactive) | –
29 | CC(C)(O)c1ccccc1CC[C@@H](SCC1(CC(=O)O)CC1)c1cccc(/C=C/c2ccc3ccc(Cl)cc3n2)c1 | -11.4% [at 35.3 µM] (inactive) | –
30 | OC(CCCN1CCCCC1)(c1ccccc1)c1ccccc1 | -13.7% [at 35.3 µM] (inactive) | –
31 | CCCCCCCC/C=C\CCCCCCCC(=O)OC | 0.0327% (inactive) | –
32 | CCCCCCCCCOC(C)=O | 2.75% (inactive) | –
33 | O=C(O)c1snc(Cl)c1Cl | -3.06% (inactive) | –
34 | CN1Cc2cc(C(=O)N3CCC(C4CCNCC4)CC3)ccc2N[C@@H](CC(=O)O)C1=O | 6.44% [at 35.3 µM] (inactive) | –
35 | CC(N)CN (stereo not drawn) | 19.7% (inactive) | –
36 | C/C=C(\C)C(=O)OCCC(C)CCC=C(C)C (stereo not drawn) | -17.9% (inactive) | –
37 | Cc1cc(C(=C2C=CC(=Nc3ccc(S(=O)(=O)O)cc3S(=O)(=O)O)C=C2)c2ccc(Nc3ccc(S(=O)(=O)O)cc3)cc2)ccc1N | -1.12% [at 35.3 µM] (inactive) | –
38 | CC(CCc1ccc2c(c1)OCO2)NN (stereo not drawn) | 1.3% [at 35.3 µM] (inactive) | –
39 | Cn1c(=O)c2c(ncn2CC(=O)O)n(C)c1=O | 2.74% [at 35.3 µM] (inactive) | –

test system: not listed separately; experiment: qHTS assay to identify small molecule agonists of the RXR signaling pathway - cell viability counter screen (AID 1159529; active = well fitted cell-killing curve with a large enough effect in the repeat runs; note: nearly all actives have a fitted effect of over 50% in size; note: potency is the fitted concentration of half-maximal effect); conditions: RXR-alpha-bla HEK293T viability, CellTiter-Glo, 16 h; series mostly up to 76.8 µM; activity change, negative = cytotoxicity: at the top concentration
Procedure, shortened: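 Compounds dissolved in DMSO were pinned onto HEK 293T cells carrying a beta-lactamase reporter under RXR-alpha control and incubated 16 hr. Cytotoxicity was then quantified by CellTiter-Glo luminescence.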

Row | SMILES | activity change, negative = cytotoxicity | Potency
40 | O=S(=O)(c1ccccc1)c1ccc(Cl)cc1 | 4.23% (inactive) | –
41 | CCCCC(CC)COC(=O)COc1ccc(Cl)cc1C (stereo not drawn) | -8.64% (inactive) | –
42 | CCn1nc(C)c2c1C(=O)NCC(c1ccc(O)cc1)=N2 | -6.15% (inactive) | –
43 | CCCC1C(CC)=CC(CC)=CN1c1ccccc1 (stereo not drawn) | -3.39% (inactive) | –
44 | O=S1OCCO1 | 7.92% (inactive) | –
45 | Nc1ccc(S(=O)(=O)O)c(N)c1 | 0.347% (inactive) | –
46 | NC(=O)Nc1ccc(Cl)cc1 | 0.527% (inactive) | –
47 | O=C(C(=O)c1ccccc1)c1ccccc1 | -2.07% (inactive) | –
48 | N#C[C@@H]1C[C@@H]2C[C@@H]2N1C(=O)[C@@H](N)C12CC3CC(CC(O)(C3)C1)C2 | -4.66% [at 35.3 µM] (inactive) | –
49 | CCC(C)(O)CCC=C(C)C (stereo not drawn) | 6.14% (inactive) | –
50 | CN1CCN(CCCN2c3ccccc3Sc3ccc(S(=O)(=O)N(C)C)cc32)CC1 | – | 23.9 µM (active)
51 | CCCCCCOC(=O)CCCCCCCC(=O)OCCCCCC | 4.45% (inactive) | –
52 | CC(=O)Nc1ccccc1C | 9.62% (inactive) | –
53 | Oc1cc(O)c(Cl)cc1Cl | 0.755% (inactive) | –
54 | CC(=O)OCC(=O)[C@@]12OC(C)(C)O[C@@H]1C[C@H]1[C@@H]3C[C@H](F)C4=CC(=O)C=C[C@]4(C)[C@@]3(F)[C@@H](O)C[C@@]12C | 3.22% [at 35.3 µM] (inactive) | –
55 | CC(CCO)CCc1ccccc1 (stereo not drawn) | 9.57% (inactive) | –
56 | CCOCCn1c(C2CCN(CCc3ccc(C(C)(C)C(=O)O)cc3)CC2)nc2ccccc21 | 11.3% [at 35.3 µM] (inactive) | –
57 | CCCC(=O)O[C@]1(C(=O)COC(=O)CC)CC[C@H]2[C@@H]3CCC4=CC(=O)CC[C@]4(C)[C@H]3[C@@H](O)C[C@@]21C | 2.05% [at 15.8 µM] (inactive) | –
58 | O=[N+]([O-])c1cccc(S(=O)(=O)NCCNS(=O)(=O)c2cccc([N+](=O)[O-])c2)c1 | -6.12% [at 35.3 µM] (inactive) | –
59 | CC1=C(C=O)C(C)(C)CCC1 | -0.531% (inactive) | –

Row | SMILES | activity change, negative = cytotoxicity | Potency
60 | CCC(=O)OC/C=C/c1ccccc1 | -7.95% (inactive) | –
61 | CCn1cc(C(=O)O)c(=O)c2cc(F)c(N3CCNCC3)nc21 | 11.3% [at 35.3 µM] (inactive) | –
62 | C/C(=N/NC(=O)c1ccncc1)C(=O)O | -11.7% [at 35.3 µM] (inactive) | –
63 | CC1CN(c2cc3c(cc2F)c(=O)c(C(=O)O)cn3-c2ccc(F)cc2F)CCN1 (stereo not drawn) | -4.54% [at 6.97 µM] (inactive) | –
64 | Nc1nccs1 | 1.32% (inactive) | –
65 | CN1CCN(c2c(F)cc3c(=O)c(C(=O)O)cn4c3c2OCN4C)CC1 | 2.53% [at 15.8 µM] (inactive) | –
66 | C=CC(C)=CCC=C(C)C | -16% (inactive) | –
67 | CO[Si](C)(OC)OC | 5.67% (inactive) | –
68 | CC(C)(O)c1ccccc1CC[C@@H](SCC1(CC(=O)O)CC1)c1cccc(/C=C/c2ccc3ccc(Cl)cc3n2)c1 | -0.814% [at 35.3 µM] (inactive) | –
69 | OC(CCCN1CCCCC1)(c1ccccc1)c1ccccc1 | -1.16% [at 35.3 µM] (inactive) | –
70 | CCCCCCCC/C=C\CCCCCCCC(=O)OC | -3.37% (inactive) | –
71 | CCCCCCCCCOC(C)=O | 8.12% (inactive) | –
72 | O=C(O)c1snc(Cl)c1Cl | 7.73% (inactive) | –
73 | CN1Cc2cc(C(=O)N3CCC(C4CCNCC4)CC3)ccc2N[C@@H](CC(=O)O)C1=O | 1.3% [at 35.3 µM] (inactive) | –
74 | CC(N)CN (stereo not drawn) | 26.3% (inactive) | –
75 | C/C=C(\C)C(=O)OCCC(C)CCC=C(C)C (stereo not drawn) | 0.367% (inactive) | –
76 | Cc1cc(C(=C2C=CC(=Nc3ccc(S(=O)(=O)O)cc3S(=O)(=O)O)C=C2)c2ccc(Nc3ccc(S(=O)(=O)O)cc3)cc2)ccc1N | -0.88% [at 35.3 µM] (inactive) | –
77 | CC(CCc1ccc2c(c1)OCO2)NN (stereo not drawn) | -1.99% [at 35.3 µM] (inactive) | –
78 | Cn1c(=O)c2c(ncn2CC(=O)O)n(C)c1=O | 4.19% [at 35.3 µM] (inactive) | –
